About 680 (0.49%) of roughly 140,000 compounds were called active. The list comes from a sample in which actives are over-represented; it also holds similar structures and randomly drawn compounds. Values without a mark were called inactive. No stated cut-off is given here; in the data, active means activation above about 5% (passing the limit was not always enough); inactive means the rest.

For the test, the target named is Galanin receptor type 2 (Homo sapiens) (UniProt O43603). As to the kind of experiment: GALR2 receptor agonists, primary screen, cell-based (AID 803).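 Further: 0% = vehicle buffer wells and 100% = reference agonist at full effect.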 The following applies: GALR2-expressing cells, agonist activation read-out; at 5.6 µM; hits give high values.
Galanin receptor type 2 (Homo sapiens), sequence (O43603 whole entry, looked up): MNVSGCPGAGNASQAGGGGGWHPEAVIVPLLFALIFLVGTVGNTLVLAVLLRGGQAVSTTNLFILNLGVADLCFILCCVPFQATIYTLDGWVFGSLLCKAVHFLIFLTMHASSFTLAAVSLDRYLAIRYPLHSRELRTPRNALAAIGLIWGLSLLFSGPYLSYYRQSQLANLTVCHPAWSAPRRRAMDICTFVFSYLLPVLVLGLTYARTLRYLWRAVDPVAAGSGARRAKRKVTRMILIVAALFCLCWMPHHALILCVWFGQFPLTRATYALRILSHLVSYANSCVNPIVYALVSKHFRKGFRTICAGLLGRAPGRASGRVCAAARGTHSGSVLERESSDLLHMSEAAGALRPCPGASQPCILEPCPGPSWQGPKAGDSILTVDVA
With `COc1cccc(/C=N/NC(=O)CNC(=O)c2ccc(S(=O)(=O)N3CCOCC3)cc2)c1OC`, the activation is -1.42%.

As to `CNC(=S)NNC(=O)c1sccc1OCc1ccccc1`, the activation was -1.56%.

On to `CSc1nc(-c2ccccc2)nc(C(Cl)Cl)n1`, for which the activation was 8.01% (active).

On to `CCCc1cc(=O)[nH]c(SCC(=O)N2CCN(S(=O)(=O)c3ccc(C)cc3C)CC2)n1`, for which the activation is 2.71%.

For the molecule `COc1ccc(OCc2cn3c(C)cc(C)nc3n2)cc1`, the activation was -0.2%.

In the case of `CNC(=S)N/N=C/c1ccc(OCc2ccccc2)c(Br)c1`, the activation was 7.44% (active).

Consider `Cc1ccc(CCC(=O)Nc2ncc(Cc3cc(Cl)ccc3Cl)s2)o1`, for which the activation is 8.73% (active).

For `C/C(CCC(=O)OC[C@H]1O[C@H](C#Cc2ccccc2)C=C[C@@H]1Oc1ccc(C)cc1)=N\OC[C@@H](O)[C@H]1O[C@@H]2OC(C)(C)O[C@@H]2[C@H]1O`, the activation is -0.18%.

With `N#Cc1c(C(F)(F)F)cc(-c2ccccc2)nc1SCC(=O)N1CCOCC1`, the activation is -2.74%.

For the molecule `Cc1ccc(C(=O)Nc2ccc(C)c(S(=O)(=O)N(C)C)c2)s1`, the activation was 0.14%.

Consider `CCNS(=O)(=O)c1ccc(NC(=O)c2cncc(Br)c2)cc1`, for which the activation is -1.39%.

Consider `CNC(=S)N/N=C/c1cn(Cc2ccc(C)cc2)c2ccccc12`, for which the activation is -1.46%.

As to `Cn1c(=O)c2c(nc(N3CCCCCC3)n2CC(=O)c2ccc(Br)cc2)n(C)c1=O`, the activation is -0.03%.

As for `CCOC(=O)c1c(C)c(C(=O)NCCc2ccc(S(N)(=O)=O)cc2)c(C)n1CC`, the activation was -2.14%.

Regarding `Cc1cccc2cc(CN(Cc3cccs3)C(c3nnnn3C3CCCC3)C(C)C)c(=O)[nH]c12` (stereo unspecified), the activation is -1.34%.

In the case of `CCCn1c(=O)c2c(C(F)(F)F)cc(-c3cccs3)nc2n(CCC)c1=O`, the activation was 6.87% (active).

Consider `Cn1nccc1CNC(=O)c1ccnn1C`, for which the activation was -2.14%.

`CCOc1ccccc1NC(=O)c1cccnc1`: the activation is 0.49%.

With `C=CCn1c(N)c(C(=O)OCC(C)C)c2nc3ccccc3nc21`, the activation was -3.82%.

Take `Cc1nc2nc(SCC(=O)NCc3ccco3)nn2c(C)c1Cc1ccccc1`: the activation is 0.05%.

Consider `Fc1ccc(N2N=C(c3cccs3)CC2c2ccco2)c(F)c1` (stereo unspecified), for which the activation was 10.4%.

In the case of `COCC(=O)N=Nc1c(O)[nH]c2ccccc12`, the activation is -0.5%.

On to `Cc1ccc(S(=O)(=O)N2CCN(CC(=O)N/N=C/c3cc([N+](=O)[O-])ccc3Cl)CC2)cc1`, for which the activation is -0.78%.

As for `O=C(O)CCC(=O)N(Cc1cccs1)Cc1cccs1`, the activation was 0.14%.

As to `COc1ccc(C2CC(c3cccs3)=NN2C(=O)COC(=O)c2cc3ccccc3cc2O)cc1OC` (stereo unspecified), the activation is 0.22%.

On to `CCOC(=O)Cc1csc(NC(=O)C(C)(C)C)n1`, for which the activation was 6.79% (active).

On to `COc1ccc(Nc2nc(N)nc(CSC(=S)N3CCC(C)CC3)n2)cc1`, for which the activation was 0.01%.

For `COc1ccc(C2CC(c3ccccc3)=NN2C(=O)CSc2nccc(=O)[nH]2)cc1` (stereo unspecified), the activation was 0.01%.

As for `CCOc1cc(C2C(C(=O)OC)=CN(C3CCCC3)C=C2C(=O)OC)cc(Br)c1O`, the activation was 2.25%.

Regarding `CCCNC(=O)c1c(N)n(-c2ccc(S(N)(=O)=O)cc2)c2nc3ccccc3nc12`, the activation is 35.1% (active).

Consider `C=CCn1c(Oc2ccc(C(=O)OC)cc2)nc2c1c(=O)n(C)c(=O)n2C`, for which the activation was 16.4% (active).

Consider `CCOc1ccc(NC(=O)COc2ccc(C(=O)NC3CCCc4ccccc43)cc2OC)cc1` (stereo unspecified), for which the activation is -0.21%.

Consider `O=C(Nc1cccc(Cl)c1)Nc1ccccc1NS(=O)(=O)c1cccs1`, for which the activation is -0.87%.

In the case of `CC1(C)CC(=O)C=C(NCCCNC2CCCCC2)C1`, the activation is -0.48%.

`CC(=O)CCC(=O)c1ccc2ccccc2c1`: the activation is -2.23%.

Take `CC(C)(C)c1ccc(C(=O)NCCn2c(N)c(C#N)c3nc4ccccc4nc32)cc1`: the activation was 6.59% (active).

`O=C(Cn1nnc(-c2ccccc2)n1)N/N=C/c1ccc(-c2ccc(Cl)cc2)o1`: the activation was -0.89%.

For the molecule `Cc1ccc(-c2cc(N)on2)cc1`, the activation is -1.6%.

`O=C(Nc1ccc(S(=O)(=O)N2CCc3ccccc3C2)cc1)c1ccccc1`: the activation is -2.86%.

For `CCOc1ccccc1N(CC(=O)Nc1ccccc1C(=O)OC)S(C)(=O)=O`, the activation is -0.26%.

In the case of `O=C(NCCc1ccccc1)/C(=C\c1ccc([N+](=O)[O-])cc1)NC(=O)c1ccccc1`, the activation was -1.62%.

As for `CC/C(C)=N/Nc1nc2sc3c(c2c(=O)[nH]1)CC(C)(C)OC3`, the activation was 25.2% (active).

Consider `COc1ccc(Cl)cc1C(=O)NCc1cn(C)nc1C`, for which the activation was -0.07%.

Take `Cc1cccn2c(=O)c3cc(C(=O)N4COCC4(C)C)n(C)c3nc12`: the activation was 0.31%.

As to `CCOc1ccccc1NC(=O)CCc1ccc(C)o1`, the activation is -0.84%.

`CC(C)NC(=O)C(=O)NCCCOC(C)C`: the activation is -1.05%.

`N=C(N)SCc1cccc2ccccc12`: the activation is -1.3%.

Regarding `COCCCNC(=S)NC(=O)c1ccc([N+](=O)[O-])cc1`, the activation is -2.33%.

With `OC(COCC1COc2ccccc2O1)CN1CCN(c2ccc(F)cc2)CC1` (stereo unspecified), the activation is -0.37%.

Take `Cc1csc(NC(=S)Nc2cccc(Cl)c2)n1`: the activation is -0.28%.

Consider `O=C(NC(=S)Nc1ccc(NC(=O)c2cccs2)cc1)c1ccc([N+](=O)[O-])cc1`, for which the activation is 13.8% (active).

On to `Cc1cccc(C(=O)NC(=S)N2CCN(c3ccc([N+](=O)[O-])cc3)CC2)c1`, for which the activation was 0.09%.

Take `CCc1nnc(NS(=O)(=O)c2ccc(N=Cc3c(C)[nH]n(-c4ccc(C)cc4)c3=O)cc2)s1`: the activation was -3.95%.

For the molecule `Cc1ccccc1C(CC(=O)c1cccs1)C(C#N)C#N` (stereo unspecified), the activation is -0.23%.

As to `CCCCN1C(=O)c2ccc(C(=O)Nc3ccc(S(=O)(=O)N(C)C)cc3)cc2C1=O`, the activation was -1.35%.

For `Cc1ccc2nc(NC(=O)C3CCN(S(=O)(=O)c4ccc5c(c4)oc(=O)n5C)CC3)sc2c1`, the activation was -1.18%.

Regarding `CCOC(=O)c1oc2c(CN3CCN(C)CC3)c(O)ccc2c(=O)c1-c1ccc(Br)cc1`, the activation was -1.12%.

`COC(=O)c1cc2nc(-c3ccccc3)cc(C(F)(F)F)n2n1`: the activation is -0.55%.

In the case of `CC(C)(C)OC(=O)c1c(N)n(CCCN2CCCC2=O)c2nc3ccccc3nc12`, the activation is 3.75%.

Turning to `COc1ccccc1C1SCCN1C(=O)c1ccc([N+](=O)[O-])cc1` (stereo unspecified), the activation was 0.57%.

For the molecule `NNC(=O)c1ccc(Cl)cc1Cl`, the activation is 0.25%.
